Test [1] concerns the target T1, Tyrosine-protein kinase ITK/TSK (Homo sapiens) (UniProt Q08881).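 Further: values are mean percent inhibition of ITK from the GSK PKIS screen.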
T1 sequence (whole entry): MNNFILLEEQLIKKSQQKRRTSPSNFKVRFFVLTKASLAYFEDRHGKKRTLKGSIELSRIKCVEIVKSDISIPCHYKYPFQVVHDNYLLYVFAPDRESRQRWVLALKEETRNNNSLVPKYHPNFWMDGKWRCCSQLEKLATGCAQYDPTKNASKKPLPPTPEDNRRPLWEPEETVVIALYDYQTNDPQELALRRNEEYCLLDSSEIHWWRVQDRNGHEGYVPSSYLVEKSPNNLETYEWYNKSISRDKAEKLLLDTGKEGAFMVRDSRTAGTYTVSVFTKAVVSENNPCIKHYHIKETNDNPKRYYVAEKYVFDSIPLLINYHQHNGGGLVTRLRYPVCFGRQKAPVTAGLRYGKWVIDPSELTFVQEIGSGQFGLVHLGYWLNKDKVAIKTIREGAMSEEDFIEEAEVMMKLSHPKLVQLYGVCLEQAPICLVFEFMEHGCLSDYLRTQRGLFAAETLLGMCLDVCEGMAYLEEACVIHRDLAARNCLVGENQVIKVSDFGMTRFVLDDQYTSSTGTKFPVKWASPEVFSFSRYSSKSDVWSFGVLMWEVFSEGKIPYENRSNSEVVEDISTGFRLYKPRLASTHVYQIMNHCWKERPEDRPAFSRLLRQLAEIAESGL
The note with it: at 1 µM.

Test [2] deals with Tyrosine-protein kinase JAK1 (Homo sapiens) (UniProt P23458). The note with it: at 0.1 µM.
Test [3] has the same target. The settings on record: at 1 µM.
Test [4] concerns the target Tyrosine-protein kinase JAK2 (Homo sapiens) (UniProt O60674). The settings on record: at 0.1 µM.
The target is the same in test [5]. The note with it: at 1 µM.
For test [6], the target named is T2, Tyrosine-protein kinase JAK3 (Homo sapiens) (UniProt P52333).
T2 sequence (whole entry): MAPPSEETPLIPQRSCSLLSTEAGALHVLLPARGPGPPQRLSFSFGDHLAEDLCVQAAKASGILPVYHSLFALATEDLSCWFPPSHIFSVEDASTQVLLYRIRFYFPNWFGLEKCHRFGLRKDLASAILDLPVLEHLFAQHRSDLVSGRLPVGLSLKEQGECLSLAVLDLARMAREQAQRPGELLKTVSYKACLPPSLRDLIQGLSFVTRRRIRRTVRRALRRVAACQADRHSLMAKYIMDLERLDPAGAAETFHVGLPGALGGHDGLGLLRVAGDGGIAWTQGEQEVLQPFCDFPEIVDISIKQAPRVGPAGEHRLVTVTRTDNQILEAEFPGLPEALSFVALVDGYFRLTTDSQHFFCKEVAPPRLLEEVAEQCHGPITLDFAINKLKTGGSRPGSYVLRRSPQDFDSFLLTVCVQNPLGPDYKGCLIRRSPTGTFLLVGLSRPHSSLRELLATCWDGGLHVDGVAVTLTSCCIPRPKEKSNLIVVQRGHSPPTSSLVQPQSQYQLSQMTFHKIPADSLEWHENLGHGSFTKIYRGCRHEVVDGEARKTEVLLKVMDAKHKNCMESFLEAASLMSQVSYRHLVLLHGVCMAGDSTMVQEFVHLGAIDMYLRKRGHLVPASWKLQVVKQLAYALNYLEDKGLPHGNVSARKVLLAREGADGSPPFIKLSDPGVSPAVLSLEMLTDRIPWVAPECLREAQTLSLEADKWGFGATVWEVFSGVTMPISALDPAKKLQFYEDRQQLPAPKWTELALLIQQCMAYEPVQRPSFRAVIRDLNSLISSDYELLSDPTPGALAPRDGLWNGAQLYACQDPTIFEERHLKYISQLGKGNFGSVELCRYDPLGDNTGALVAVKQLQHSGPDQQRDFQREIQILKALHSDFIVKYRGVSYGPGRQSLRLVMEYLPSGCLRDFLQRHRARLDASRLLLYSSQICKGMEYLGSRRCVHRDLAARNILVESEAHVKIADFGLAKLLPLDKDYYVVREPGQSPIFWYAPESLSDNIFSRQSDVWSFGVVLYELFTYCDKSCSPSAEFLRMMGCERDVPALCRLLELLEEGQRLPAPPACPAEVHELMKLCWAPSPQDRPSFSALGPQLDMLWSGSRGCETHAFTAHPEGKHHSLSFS
The settings on record: at 0.1 µM.

Test [7] deals with T2, Tyrosine-protein kinase JAK3 (Homo sapiens). The settings on record: at 1 µM.
Test [8] concerns the target Vascular endothelial growth factor receptor 2 (Homo sapiens) (UniProt P35968). The settings on record: at 0.1 µM.
Test [9] shares this target. The note with it: at 1 µM.
The target of test [10] is Mast/stem cell growth factor receptor Kit (Homo sapiens) (UniProt P10721). The settings on record: at 0.1 µM.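 Further: values are mean inhibition of KIT, from the GSK PKIS dataset.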
Mast/stem cell growth factor receptor Kit (Homo sapiens), sequence (P10721 whole entry): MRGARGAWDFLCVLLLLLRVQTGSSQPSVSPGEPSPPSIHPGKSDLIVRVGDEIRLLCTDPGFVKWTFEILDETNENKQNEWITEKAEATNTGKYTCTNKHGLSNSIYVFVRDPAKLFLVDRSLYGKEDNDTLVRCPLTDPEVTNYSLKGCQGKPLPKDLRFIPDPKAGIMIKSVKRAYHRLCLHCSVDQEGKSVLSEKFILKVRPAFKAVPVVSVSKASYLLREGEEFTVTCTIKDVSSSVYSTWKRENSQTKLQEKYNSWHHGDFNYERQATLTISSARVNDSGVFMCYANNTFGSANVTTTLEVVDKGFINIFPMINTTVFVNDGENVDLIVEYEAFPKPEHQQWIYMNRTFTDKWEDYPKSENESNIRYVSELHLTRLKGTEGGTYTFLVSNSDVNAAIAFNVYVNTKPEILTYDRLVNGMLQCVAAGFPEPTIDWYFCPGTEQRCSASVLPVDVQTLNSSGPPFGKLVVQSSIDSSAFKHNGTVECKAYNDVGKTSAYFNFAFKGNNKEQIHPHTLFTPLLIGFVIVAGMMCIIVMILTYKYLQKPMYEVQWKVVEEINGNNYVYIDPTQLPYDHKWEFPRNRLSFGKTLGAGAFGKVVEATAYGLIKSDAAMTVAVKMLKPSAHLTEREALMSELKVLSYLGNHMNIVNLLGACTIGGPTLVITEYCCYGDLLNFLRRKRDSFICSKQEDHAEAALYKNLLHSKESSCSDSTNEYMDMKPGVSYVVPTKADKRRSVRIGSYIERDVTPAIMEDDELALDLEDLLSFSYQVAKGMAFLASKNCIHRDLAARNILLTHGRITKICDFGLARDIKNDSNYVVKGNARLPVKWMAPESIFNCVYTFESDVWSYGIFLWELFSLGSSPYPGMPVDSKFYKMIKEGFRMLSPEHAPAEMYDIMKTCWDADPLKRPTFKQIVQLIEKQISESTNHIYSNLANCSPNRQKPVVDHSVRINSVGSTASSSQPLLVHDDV

Vascular endothelial growth factor receptor 2 (Homo sapiens), sequence (P35968 whole entry): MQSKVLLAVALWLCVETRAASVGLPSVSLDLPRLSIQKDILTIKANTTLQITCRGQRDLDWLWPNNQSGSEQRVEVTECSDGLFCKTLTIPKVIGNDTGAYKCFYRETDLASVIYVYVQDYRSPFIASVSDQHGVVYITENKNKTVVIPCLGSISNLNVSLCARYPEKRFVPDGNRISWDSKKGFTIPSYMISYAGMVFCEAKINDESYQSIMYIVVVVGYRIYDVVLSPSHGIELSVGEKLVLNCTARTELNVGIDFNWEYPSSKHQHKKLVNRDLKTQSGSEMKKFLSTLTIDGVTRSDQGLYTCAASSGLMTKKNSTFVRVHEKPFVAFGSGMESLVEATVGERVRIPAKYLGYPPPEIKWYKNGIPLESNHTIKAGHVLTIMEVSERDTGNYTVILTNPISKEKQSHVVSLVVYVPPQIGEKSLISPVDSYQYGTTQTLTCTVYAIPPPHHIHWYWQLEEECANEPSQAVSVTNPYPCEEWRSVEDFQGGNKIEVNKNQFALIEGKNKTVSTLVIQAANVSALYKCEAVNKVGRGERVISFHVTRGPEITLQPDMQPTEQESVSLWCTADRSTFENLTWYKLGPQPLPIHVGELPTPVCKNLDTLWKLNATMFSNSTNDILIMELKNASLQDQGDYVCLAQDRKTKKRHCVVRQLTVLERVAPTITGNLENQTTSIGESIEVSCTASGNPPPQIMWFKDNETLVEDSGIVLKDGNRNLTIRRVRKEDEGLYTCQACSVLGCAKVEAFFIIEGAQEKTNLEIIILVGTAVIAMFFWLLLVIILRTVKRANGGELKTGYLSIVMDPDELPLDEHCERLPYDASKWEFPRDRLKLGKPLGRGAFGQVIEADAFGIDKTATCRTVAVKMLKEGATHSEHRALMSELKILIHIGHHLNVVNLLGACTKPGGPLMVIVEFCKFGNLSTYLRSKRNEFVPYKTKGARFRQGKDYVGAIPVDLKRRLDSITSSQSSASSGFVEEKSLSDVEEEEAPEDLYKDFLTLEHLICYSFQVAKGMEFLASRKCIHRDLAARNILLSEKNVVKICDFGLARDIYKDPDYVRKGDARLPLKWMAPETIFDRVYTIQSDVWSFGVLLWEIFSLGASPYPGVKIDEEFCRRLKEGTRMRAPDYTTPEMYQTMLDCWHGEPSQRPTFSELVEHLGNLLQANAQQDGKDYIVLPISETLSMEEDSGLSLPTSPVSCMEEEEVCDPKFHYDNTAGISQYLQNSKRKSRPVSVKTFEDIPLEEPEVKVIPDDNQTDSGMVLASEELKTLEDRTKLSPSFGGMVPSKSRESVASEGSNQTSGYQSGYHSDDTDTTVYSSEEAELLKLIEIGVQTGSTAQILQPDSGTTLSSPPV
Tyrosine-protein kinase JAK1 (Homo sapiens), sequence (P23458 whole entry): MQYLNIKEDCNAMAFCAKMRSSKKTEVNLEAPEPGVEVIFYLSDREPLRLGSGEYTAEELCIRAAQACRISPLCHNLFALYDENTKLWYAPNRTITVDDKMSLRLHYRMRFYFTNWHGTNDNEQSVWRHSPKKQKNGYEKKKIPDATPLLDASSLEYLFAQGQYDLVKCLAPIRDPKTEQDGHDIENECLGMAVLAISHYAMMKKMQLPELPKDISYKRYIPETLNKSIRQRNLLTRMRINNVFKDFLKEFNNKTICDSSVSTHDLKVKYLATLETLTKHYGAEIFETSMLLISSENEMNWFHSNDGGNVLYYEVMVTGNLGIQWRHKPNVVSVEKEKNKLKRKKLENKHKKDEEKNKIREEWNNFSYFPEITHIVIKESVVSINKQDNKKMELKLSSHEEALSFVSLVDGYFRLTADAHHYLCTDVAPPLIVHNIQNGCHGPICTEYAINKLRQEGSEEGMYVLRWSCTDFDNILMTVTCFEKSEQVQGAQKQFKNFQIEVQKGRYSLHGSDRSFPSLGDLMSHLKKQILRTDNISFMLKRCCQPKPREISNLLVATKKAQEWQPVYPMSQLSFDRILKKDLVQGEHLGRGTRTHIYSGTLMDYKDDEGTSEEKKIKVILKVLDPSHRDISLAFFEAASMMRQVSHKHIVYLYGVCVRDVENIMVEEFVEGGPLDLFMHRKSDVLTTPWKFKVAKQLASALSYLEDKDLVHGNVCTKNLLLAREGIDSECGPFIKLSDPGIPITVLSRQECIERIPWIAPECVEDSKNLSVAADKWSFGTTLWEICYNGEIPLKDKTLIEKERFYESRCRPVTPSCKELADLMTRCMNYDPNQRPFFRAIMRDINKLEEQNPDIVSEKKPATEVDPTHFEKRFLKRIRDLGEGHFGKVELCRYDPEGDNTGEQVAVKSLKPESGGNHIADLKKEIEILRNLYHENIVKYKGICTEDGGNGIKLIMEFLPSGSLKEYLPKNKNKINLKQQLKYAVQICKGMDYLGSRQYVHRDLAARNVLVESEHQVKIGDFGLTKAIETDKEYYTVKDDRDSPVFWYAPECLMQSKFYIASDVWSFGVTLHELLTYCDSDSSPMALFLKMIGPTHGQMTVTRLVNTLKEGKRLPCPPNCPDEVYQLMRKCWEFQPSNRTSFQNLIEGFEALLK
Tyrosine-protein kinase JAK2 (Homo sapiens), sequence (O60674 whole entry): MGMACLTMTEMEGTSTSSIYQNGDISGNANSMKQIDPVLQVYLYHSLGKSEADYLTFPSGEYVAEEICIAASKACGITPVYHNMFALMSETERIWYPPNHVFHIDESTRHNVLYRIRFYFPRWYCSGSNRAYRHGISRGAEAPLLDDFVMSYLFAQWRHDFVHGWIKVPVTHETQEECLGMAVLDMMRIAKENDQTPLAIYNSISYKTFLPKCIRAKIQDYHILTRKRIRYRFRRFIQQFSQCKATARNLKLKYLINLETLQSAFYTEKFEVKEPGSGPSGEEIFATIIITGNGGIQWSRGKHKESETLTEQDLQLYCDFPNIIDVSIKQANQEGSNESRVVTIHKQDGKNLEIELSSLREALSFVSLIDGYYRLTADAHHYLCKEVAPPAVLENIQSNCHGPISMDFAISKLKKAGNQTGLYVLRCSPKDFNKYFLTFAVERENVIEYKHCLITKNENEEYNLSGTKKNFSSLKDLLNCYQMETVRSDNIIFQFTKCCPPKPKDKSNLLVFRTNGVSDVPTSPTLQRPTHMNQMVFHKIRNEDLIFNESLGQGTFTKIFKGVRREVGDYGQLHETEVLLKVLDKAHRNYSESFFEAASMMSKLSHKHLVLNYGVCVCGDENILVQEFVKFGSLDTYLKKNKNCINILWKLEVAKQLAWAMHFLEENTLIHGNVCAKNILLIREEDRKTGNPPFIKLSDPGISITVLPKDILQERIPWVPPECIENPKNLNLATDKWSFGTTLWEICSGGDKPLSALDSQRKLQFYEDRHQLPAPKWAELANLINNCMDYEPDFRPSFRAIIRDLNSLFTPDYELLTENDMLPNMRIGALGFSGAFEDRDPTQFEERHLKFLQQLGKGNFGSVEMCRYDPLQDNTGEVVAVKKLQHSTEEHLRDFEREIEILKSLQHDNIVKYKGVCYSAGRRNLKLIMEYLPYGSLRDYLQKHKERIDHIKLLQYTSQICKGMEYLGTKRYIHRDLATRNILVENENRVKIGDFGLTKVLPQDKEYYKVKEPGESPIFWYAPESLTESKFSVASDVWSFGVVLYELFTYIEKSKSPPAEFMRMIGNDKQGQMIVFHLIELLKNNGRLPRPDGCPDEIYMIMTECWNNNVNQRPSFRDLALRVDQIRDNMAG

As for `CCc1nccc2c1nc(-c1nonc1N)n2CC`, the inhibition in test [1] was 1.25%; in test [2], 0.52%; in [3], -2.63%; in [4] it was 3.71%; in test [5], 2.91%; in test [6] it was 0%. In addition, the inhibition in test [7] worked out at 0.61%; in test [8], 5.64%; in [9] it was 17.7%; in test [10], 0.21%.

Turning to `COc1cc(Nc2ncc3c(C)nc(-c4cccc(Oc5ccccc5)c4)n3n2)cc(OC)c1OC`, the inhibition in test [1] was 2.18%; in test [2], 1.98%; in test [3] it was -5.12%; in [4], 0.96%; in test [5], 2.54%; in test [6] it was 0.02%. Further, the inhibition was determined as 1.74% in [7], 2.28% in [8], 3.61% in [9] and 3.09% in [10].

Turning to `CN(C)c1ccc2c(c1)/C(=C/Nc1ccc(S(N)(=O)=O)cc1)C(=O)N2`, the inhibition in test [1] was 3.68%; in test [2], 0.51%; in test [3] it was 14.2%; in test [4], 0.74%; in test [5], 2.09%; in test [6], -0.16%. The inhibition was 20.4% in test [7], 14.6% in test [8], 53.6% in test [9] and 4.04% in test [10].

With `COc1cc2ncn(-c3cc(OCc4cccs4)c(C(N)=O)s3)c2cc1OC`, the inhibition in test [1] is 2.34%; in test [2], 9.11%; in test [3], 19.9%; in [4] it was 1.45%; in [5], 1.19%; in [6], -2.77%. The inhibition in [7] is -0.29%; in test [8] it was 14.1%; in test [9] it was 50.5%; in test [10], 1.96%.

Regarding `COc1ccc(-c2ccc3c(NC(=O)C4CC4)n[nH]c3n2)cc1`, the inhibition is 2.25% in [1]; 2.09% in test [2]; 10.9% in test [3]; -0.18% in [4]; -0.27% in test [5]; -1% in [6]. The inhibition in test [7] amounted to 0.12%; in test [8] it was 0.66%; in [9], 3.4%; in test [10], 0.69%.

In the case of `COc1cc(Nc2ncc(-c3ccccc3)o2)cc(OC)c1OC`, the inhibition is 2.92% in [1]; -8.6% in [2]; -0.54% in [3]; -0.76% in test [4]; 5.24% in test [5]; -0.1% in test [6]. In addition, the inhibition in [7] amounted to 12.7%; in test [8] it was 7.23%; in test [9], 48%; in [10] it was 85.4%.

Consider `COc1ccc2ncn(-c3cc(O[C@H](C)c4ccccc4Cl)c(C(N)=O)s3)c2c1`, for which the inhibition was -2.51% in test [1]; -3.1% in test [2]; 2.15% in [3]; 1.31% in test [4]; 1.04% in test [5]; -7% in [6]. The inhibition was -5.28% in [7], 3.61% in [8], 13.4% in test [9] and 4.64% in test [10].

Regarding `NC(=O)c1cc(-c2ccncc2)cc(-c2ccccc2)c1N`, the inhibition was 1.74% in [1]; 6.03% in test [2]; 4.31% in [3]; 2.14% in [4]; 1.86% in test [5]; -1.25% in test [6]. Besides, the inhibition in test [7] is -1.1%; in test [8], 3.91%; in test [9], 10.7%; in test [10] it was 23%.

On to `COc1cccc(-n2cnc3c(N/N=C/c4ccncc4)ncnc32)c1`, for which the inhibition in test [1] was -1.27%; in [2], 4.44%; in test [3], 16.3%; in test [4], 0.27%; in [5], 0.37%; in test [6], -2.48%. The inhibition in test [7] was -2.19%; in test [8], -0.11%; in [9], 11.2%; in test [10], 33.4%.

For `CN(C)CCOc1ccc(-c2cc(-c3ccc4c(c3)CCC4=NO)c(-c3ccncc3)o2)cc1`, the inhibition in [1] was 0.28%; in test [2], 1.5%; in [3] it was 0.68%; in test [4], 0.4%; in test [5], -1.64%; in test [6] it was -0.61%. Further, the inhibition in test [7] is 1.8%; in [8], -0.68%; in test [9] it was 0.23%; in [10], -2.06%.

Take `Clc1ccc(CNc2nccc(-c3cnn4ncccc34)n2)cc1`: the inhibition in [1] was 1.37%; in test [2], -0.37%; in test [3], -0.62%; in [4] it was 1.52%; in [5], 3.6%; in test [6], -0.04%. For the same compound, the inhibition in test [7] was found to be 2.94%; in test [8], 0.99%; in test [9], 2.77%; in [10] it was 5%.

For `O=C1Nc2ccc(I)cc2C1=Cc1cc(Br)c(O)c(Br)c1`, the inhibition in test [1] was 1.44%; in test [2], 1.44%; in test [3], 2.67%; in test [4] it was 2.54%; in test [5], 3%; in test [6], -0.81%. Also, the inhibition was -3.69% in [7], 5.81% in [8], 9.7% in test [9] and 5.45% in [10].

Take `CCC(=O)Nc1ccc(C)c(-c2ccc(C(=O)NCC3CC3)cc2)c1`: the inhibition is -0.1% in [1]; 2.44% in [2]; 4.69% in test [3]; 1.7% in [4]; 1.15% in test [5]; -1.95% in [6]. Moreover, the inhibition was -0.85% in [7], 3.67% in test [8], 9.29% in [9] and 4.93% in test [10].

In the case of `O=C(Nc1n[nH]c2nc(-c3ccc(O)cc3)c(Br)cc12)C1CC1`, the inhibition in test [1] stood at 3.5%; in test [2] it was 15.5%; in test [3], 55%; in test [4] it was 3.57%; in [5], 28.4%; in [6], 11.9%. In addition, the inhibition is 62.2% in [7], 36.2% in [8], 71.6% in test [9] and 17.5% in test [10].

In the case of `COC(=O)Nc1nc2ccc(Sc3ccc(NC(=O)Nc4cc(C(F)(F)F)ccc4F)cc3)cc2[nH]1`, the inhibition in test [1] is 0.87%; in test [2] it was 0.69%; in test [3], -4.92%; in [4], 32.5%; in [5], 2.1%; in [6], -1.15%. In addition, the values for the inhibition in [7] and in test [10] were 2.49% and 1.63%, respectively.

On to `O=C(Nc1n[nH]c2nc(-c3ccco3)ccc12)C1CC1`, for which the inhibition is 2.43% in [1]; -0.37% in test [2]; -0.27% in test [3]; 0.87% in test [4]; 2.09% in test [5]; 0.01% in test [6]. Further, the inhibition is 2.11% in test [7], 7.28% in [8], 14% in [9] and 3.39% in test [10].

Turning to `N#Cc1ccc(Oc2nccc(-c3c(-c4ccc(F)cc4)ncn3C3CCNCC3)n2)cc1`, the inhibition in [1] is 0.22%; in test [2], 3.07%; in test [3], 3.3%; in [4], 1.47%; in [5] it was 0.75%; in [6] it was -3.92%. The inhibition is 1.56% in [7], 3.95% in test [8], 4.78% in test [9] and 6.17% in [10].

One may read the inhibition as the drop in the measured response relative to a control, in per cent.

(Values after ChEMBL document CHEMBL1961873, “Compounds: GSK PKIS; Assays: Nanosyn kinase panel” (2012).)
